Assay outcomes (PubChem BioAssay)
This is a sample that favours compounds with a hit; in the whole collection about 9.4% have one here.
FLuc counter = inhibits or activates purified firefly luciferase, miR-21 counter-screen; purified FLuc, Km substrates, luminescence inhibition; Potency, µM (doses to about 57.5 µM), without a hit: at the highest dose activity change, negative = inhibition, actives largely listed as inhibitors; 360,000 compounds, 6.9% hits;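 also: plate controls were vehicle for no effect and reference inhibitor for full effect; nearly all actives have a fitted effect of over 55% in size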
Target sequence (P08659 whole entry, looked up): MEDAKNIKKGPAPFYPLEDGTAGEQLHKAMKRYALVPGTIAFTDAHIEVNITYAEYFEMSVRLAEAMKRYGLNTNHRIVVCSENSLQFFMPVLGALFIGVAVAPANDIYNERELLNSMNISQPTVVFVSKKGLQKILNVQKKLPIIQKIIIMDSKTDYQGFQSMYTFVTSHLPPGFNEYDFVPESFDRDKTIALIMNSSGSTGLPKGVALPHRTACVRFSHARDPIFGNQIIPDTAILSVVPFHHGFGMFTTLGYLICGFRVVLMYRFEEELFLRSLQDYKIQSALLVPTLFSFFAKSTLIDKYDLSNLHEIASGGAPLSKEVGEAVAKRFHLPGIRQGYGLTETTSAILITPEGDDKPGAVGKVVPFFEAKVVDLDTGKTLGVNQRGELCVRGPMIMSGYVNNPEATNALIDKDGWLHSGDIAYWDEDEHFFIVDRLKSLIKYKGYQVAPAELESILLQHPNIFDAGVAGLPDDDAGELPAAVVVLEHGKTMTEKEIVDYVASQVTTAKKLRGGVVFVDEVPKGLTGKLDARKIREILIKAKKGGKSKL
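Purified P. pyralis luciferase (10nM final) with 10uM D-luciferin and 10uM ATP (Km levels) in 50mM Tris acetate pH 7.5, 10mM Mg acetate, 0.01% Tween-20, 0.05% BSA; qHTS 6-point titration, ~60 µM downward; luminescence read.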
NPC1 prom act = activates the NPC1 promoter; Huh7 NPC1 promoter luciferase reporter, 24 h; Potency, µM (doses to about 9.22 µM), without a hit: top-dose activation, usual class: activators; 320,000 compounds, 2.4% hits; AID 485313; also: % of control where 0% means no effect; nearly all actives have a fitted effect of over 60% in size
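Huh7 reporter cells (NPC1 promoter driving luciferase) are dosed with compound for 24 h at 37 °C, 5% CO2; luciferase detection reagent is then added and luminescence measured after 10 min at ambient temperature.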
ELG1 genotoxic = induces genotoxicity in HEK293T cells with luciferase-tagged ELG1; HEK293T ELG1-luciferase reporter, luminescence, 16 h; Potency, µM (series often up to 46 µM), for the others: top-dose activity change, positive = activation, hits mostly activators; 330,000 compounds, 1.3% hits; also: % of control where 0% means no effect; nearly all actives have a fitted effect of over 60% in size
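Screening used a luciferase reporter fused to human ELG1 in HEK293T cells. Luminescence was read on a CCD plate imager after 16 hr exposure and 30 min ONE-Glo incubation.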
SMN2 splice up = increases expression of the SMN2 splice variant | HEK293 SMN2-luciferase splicing reporter, luminescence, 30-36 h | 210,000 compounds, 2.8% hits | Potency, µM (titrated, usually from 46.1 µM), inactives show top-dose activity change, positive = activation, actives largely listed as activators; also: % of control where 0% means no effect; nearly all actives have a fitted effect of over 55% in size
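HEK293 cells carry an SMN2 […]–luciferase reporter in which exon 7 inclusion puts luciferase in frame. Cells were plated 10-12 h before compound addition, then incubated 30-36 h at 37C. ONE-Glo luminescence was read; sodium butyrate at 4.5 mM final served as control.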
Rab9 promoter act = activators of Rab9 promoter; Huh7 Rab9 promoter-luciferase reporter, luminescence, 24 h; Potency, µM (titrated, usually from 9.22 µM), for inactives: at the highest dose activation, negative = inhibition, most hits filed as activators; 320,000 compounds, 2.8% hits; AID 485297; also: % of control where 0% means no effect; nearly all actives have a fitted effect of over 60% in size
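Measured in stably transfected Huh7 cells bearing a Rab9 promoter–luciferase construct: 24 h compound treatment at 37 °C, followed by luminescence detection.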
ELG1 DNA repair = blocks ELG1-dependent DNA repair in HEK293T cells | HEK293T ELG1-luciferase reporter, luminescence, 16 h; DNA damage induced by 5-fluorouridine | Potency, µM (doses to about 46.1 µM), for the others: top-dose activity change, negative = inhibition, most hits filed as inhibitors | 330,000 compounds, 2.3% hits | AID 504467; also: % is scaled to controls: 0 for no effect and ±100 for the full control effect; nearly all actives have a fitted effect of over 55% in size
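Step one: seed 2,000 cells per well. Step two: pin-transfer compound or DMSO alongside 5-fluorouridine. Step three: incubate 16 hr, 37 °C, 5% CO2. Step four: add ONE-Glo, wait 30 min, read luminescence.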
* = called active by the depositor; ? = inconclusive; · = not tested or not shown; [ ] = dose if it differs, or a comment. Calls follow the shape of the dose curve; as a rule, active = well fitted curve in the direction sought with a large enough effect; inconclusive = small, poorly fitted or top-dose-only effect, or another doubt; inactive = no such curve, though single readings can be large; an effect the other way counts as inactive or inconclusive. Potency is read from the fitted curve at half-maximal effect.

SMILES | FLuc counter | NPC1 prom act | ELG1 genotoxic | SMN2 splice up | Rab9 promoter act | ELG1 DNA repair
O=C1NC(=O)C(=Cc2cccc(OCCOc3ccccc3)c2)C(=O)N1 | 15µM* | 0.56µM* | ? | · | 0.32µM* | ?
Cc1cc2c(cc(C(=O)N3CCC(C(=O)NC4CCCC4)CC3)n2Cc2c(F)cccc2Cl)o1 | -6% | -8% | -13% | · | -6% | 23µM*
Nn1cnnc1 | · | · | · | 0% | · | ·
Cc1ccc2nc3c(cc2c1)CC1(C(=O)N(C)C(=O)N(C)C1=O)C1CCCCN31 (configuration not stated) | 5.4µM* | ? | ? | ? | 27% | ?
O=C(C1CCC(=O)N1Cc1ccc(F)cc1)N1CCC2(CC1)OCCO2 (configuration not stated) | 6% | 2% | 0% | 5% | 9% | 13%
Cc1ccccc1-n1c(C)cc(/C=C2/C(=O)NC(=O)N(Cc3ccco3)C2=O)c1C | 19µM* | -2% | 5% | 4% | -1% | 14%
O=C1NC(=O)C(=Cc2ccc(-c3ccc(Cl)cc3)o2)C(=O)N1 | 6.7µM* | 0% | -16% | · | 0% | ?
COc1cccc2c1C(=O)c1c(O)c3c(c(O)c1C2=O)C[C@](O)(/C(C)=N\O)C[C@@H]3O[C@H]1C[C@H](N)[C@@H](O)[C@H](C)O1 | · | · | · | -27%[9.22 µM] | · | ·
NC[C@@H](Cc1ccccc1)P(=O)(O)O | · | · | · | 2%[9.22 µM] | · | ·
Cc1ccc(/C=C2\C(=O)NC(=S)N(c3cccc(F)c3)C2=O)o1 | 17µM* | -3% | 0% | · | -1% | 8%
COc1ccc(P2(=O)Nc3ccccc3N2)cc1 | 7.6µM* | -3% | 17% | 24% | -4% | ?
CCCOc1ccc(C(=O)Nc2ccc(-c3cc4ccccc4oc3=O)c(C)c2)cc1 | 1.7µM* | · | · | -63% | · | ·
CCC(=NCCC(c1ccccc1)c1ccccc1)c1c(O)n(C)c(=O)n(C)c1=O | 10% | -4% | -5% | -26% | -6% | ?
O=C(Oc1ccc(Cl)c2ccccc12)N1CCCCC1 | 17µM* | 12% | ? | 2% | 5% | ?
C#C[C@]1(O)CC[C@H]2[C@@H]3CCC4=Cc5nc6nc7ccccc7n6cc5C[C@]4(C)[C@H]3CC[C@@]21C | -20% | -8% | -23% | · | -3% | 7.9µM*
Cc1ccsc1/C=C1\C(=O)NC(=S)N(C)C1=O | 15µM* | 0% | ? | · | -5% | ?
Nc1ncnc2c1ncn2[C@@H]1O[C@H](COP(=O)(O)CP(=O)(O)O)[C@@H](O)[C@H]1O | · | · | · | 4% | · | ·
CC(=O)Nc1ccccc1C(=O)OCc1ccc(C(=O)c2ccccc2)cc1 | ? | 0% | 0% | -24% | 5% | -13%
N#Cc1cc2c(nc1SCC(=O)Nc1cccc(F)c1)C1CCN2CC1 | -7% | · | · | 6.3µM* | · | ·
C=CCn1c(O)c(C(C)=NCCC(c2ccccc2)c2ccccc2)c(=O)[nH]c1=O | 2% | 0% | -9% | -27% | -1% | 7.3µM*
COC(=O)C(O)(c1ccc(NC(=O)Oc2ccccc2)cc1)C(F)(F)F (configuration not stated) | 15µM* | 1% | 2% | 18% | -1% | 15%
O=C(Cn1ncc2c3ccccc3n(Cc3ccc(F)cc3)c2c1=O)N1CCC2(CC1)OCCO2 | -1% | -3% | -11% | -34% | 7% | 21µM*
CCOC(=O)Cn1cc(C(=O)c2ccccc2)c2ccccc21 | -13% | -4% | -3% | · | 0% | -13%
O=C(Cc1c(O)c2ccccc2oc1=O)c1ccc(F)cc1 | 3µM* | ? | 11% | · | ? | ?
CCOC(=O)C(=CNc1ccc(C(O)(C(=O)OCC)C(F)(F)F)cc1C)C(=O)OCC (configuration not stated) | 0% | -2% | -7% | -28% | 0% | 18µM*
SMILES | FLuc counter | NPC1 prom act | ELG1 genotoxic | SMN2 splice up | Rab9 promoter act | ELG1 DNA repair
C/C(=N\NC(=O)c1ccccc1O)c1c(O)n(C2CCCCC2)c(=O)[nH]c1=O | 27µM* | 2% | 5% | · | -1% | ?
Cc1ccc(NC(=O)c2cc(S(=O)(=O)N3CCOCC3)c(Cl)cc2Cl)cc1 | -8% | · | · | -46% | · | ·
C=C(C)C1Cc2c(ccc3c2OC2COc4cc(OC)c(OC)cc4C2C3=O)O1 (configuration not stated) | · | · | · | -101% | · | ·
O=C(Nc1ccc2nc(SCC(=O)N3CCOCC3)sc2c1)c1ccc(Cl)cc1 | 11µM* | · | · | · | · | ·
O=C(Nc1ccc2c(c1)OCO2)c1cccn(Cc2cccc(F)c2)c1=O | 27µM* | · | · | · | · | ·
CN(C)C(=O)Oc1ccc(OC(=O)c2ccccc2)cc1 | 6.7µM* | -4% | ? | 5% | -2% | ?
CCC(COC(=O)NC)NC(=O)Oc1cccc(C)c1 (configuration not stated) | -2% | -3% | 3% | 10% | 7% | ?
O=C(c1cc(-c2ccccc2)on1)N1CCC2(CC1)OCCO2 | 15µM* | ? | ? | 18µM* | 4µM* | ?
C=CC(=O)OCC(CO)(COC(=O)C=C)COC(=O)C=C | · | · | · | -107% | · | ·
O=C(Oc1c(Cl)cc(Cl)c2ccccc12)N1CCCCC1 | ? | 6% | ? | -13% | 0% | ?
CN(C)c1ccc2c(c1)N=C(c1ccco1)OP2(=S)N1CCOCC1 (configuration not stated) | 15µM* | 5% | ? | 18% | 26% | ?
CC(C)NC(=O)C(C)N1CCN(S(=O)(=O)c2ccc3ccccc3c2)CC1 (configuration not stated) | 0% | 1% | 0% | · | -1% | ?
O=c1[nH]cnc2[nH]cc(CN3CCCCC3)c12 | · | · | · | -8%[9.22 µM] | · | ·
Cc1cc(C=C2C(=O)N(C)C(=S)N(C)C2=O)c(C)n1C1CCCCC1 | 3.4µM* | -6% | -2% | -20% | 3% | -1%
COc1ccc(N2C(=O)/C(=C/c3ccc(C)o3)C(=O)NC2=S)cc1 | ? | 0% | 0% | · | 0% | 25%
NCCP(=O)(O)O | · | · | · | 3%[9.22 µM] | · | ·
Cc1nnc(NC(=O)c2cccn(Cc3ccccc3F)c2=O)s1 | -20% | · | · | · | · | ·
O=C(COc1ccc(Cl)cc1Cl)N1CCN(C/C=C/c2ccccc2)CC1 | 2% | 0% | -1% | -8% | 4% | ?
NC(=O)c1cn(C2OC(CO)C(O)C2O)c2ncnc(N)c12 (configuration not stated) | 11% | -33% | -18% | -108% | -37% | 0.1µM*
C=C(C=O)CC1CC(O)[C@]2(C)OC3C[C@@H]4OC5C[C@]6(C)O[C@]7(C)CCC8OC9C[C@]%10(C)OC(/C(C)=C\CO)C(O)CC%10OC9CC(C)C8OC7CC6O[C@]5(C)C/C=C\C4OC3CC2O1 (some centres not stated) | 3% | -5% | 0% | · | -2% | 20%
O=C(CSCc1ccccc1)Nc1ccc2c(c1)OCO2 | 15µM* | ? | ? | 11% | 3.2µM* | ?
O=C(O)C[C@H]1OCC=C2CN3CC[C@]45c6ccccc6N[C@@H]4[C@H]1[C@H]2C[C@H]35 | · | · | · | -5%[9.22 µM] | · | ·
Cc1cccc(-n2c(=S)[nH]c3ccccc3c2=O)n1 | -1% | 1% | 18% | -19% | 3% | -16%
COC(=O)c1c(C)ccc2c(O)c3c(cc12)C(=O)c1c2c(cc(O)c1C3=O)[C@@]1(C)O[C@@](C)(O2)[C@@H](O)[C@H](N(C)C)[C@H]1O | · | · | · | 12%[9.22 µM] | · | ·
CCc1ccc(-c2nn(Cc3ccccc3)cc2C=O)cc1 | 6.7µM* | 2.5µM* | ? | 14µM* | 1µM* | ?
